# Tgondii IFNg – T. gondii growth inhibition under IFN-gamma. 69,000 compounds, 3.8% hits. activity change, negative = inhibition, % (concentration not given with the values). AID 1259416. Toxoplasma gondii growth in IFN-gamma-treated host cells; hits give low values; in the data active means activity change below about -70%, passing the limit was not always enough;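 further: host cells are HeLa cells infected with Toxoplasma gondii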
# * = called active by the depositor; i = inactive; ! = repeats disagree. Only a selection was taken, and hits are over-represented in it overall.
SMILES,Tgondii IFNg
CCOC(=O)c1cnc(-c2cccs2)nc1Sc1ccc(Cl)cc1,-43
COCCn1cnc2nnc3ccc(C(=O)N(C)Cc4ccccn4)cc3c21,-15
CC(=O)c1ccccc1-c1ccc2nc[nH]c2c1,-54
C[C@@H]1CN([C@@H](C)CO)C(=O)c2cccc(NS(C)(=O)=O)c2O[C@@H]1CN(C)Cc1ccc(-c2ccccc2)cc1,-1
C1=CCC(CN(CCCn2ccnc2)CC2CCOC2)CC1 (centres undefined),11
Cc1cc(-n2cccn2)ccc1CN1CCCC(OCc2cccnc2)C1 (centres undefined),7
COc1ccccc1N1CCN(CCCNS(=O)(=O)c2ccc3[nH]c(=O)ccc3c2)CC1,3
C=CCc1c(C)nc2ccc(C(=O)OCC)cc2c1Cl,-102*
Cc1ccc(NC(=O)N2CCc3nc(-c4ccccc4)sc3C2)cc1C,101
Cc1oc(C2CCN(C(=O)Nc3ccc(Cl)cc3)CC2)nc1C(=O)N1CCCC1,-21
COc1ccc(NC2(C(=O)N3CCCn4cncc4C3)CCCC2)cc1,4
C[C@@H]1CN(Cc2ccccc2F)CCN1CC(=O)Nc1ccc(N2CCCCCC2)cc1,444
O=C(NCc1cnn2cccnc12)c1ccccc1C1CCNC1 (centres undefined),12
CC(C)(C(=O)N1CCC(Nc2nc3c(c(=O)[nH]2)CCCC3)CC1)c1ccc(Cl)cc1,-101*
CC(C)(C)C(=O)N1CCC2(CC1)CC(Oc1ccccc1)CO2 (centres undefined),25
CCc1ccccc1NC(=O)N1CCC(c2nc(C(=O)N(C)C)c(C)o2)CC1,61
CCCN(C)C[C@@H]1Oc2cc(/C=C/c3ccccc3)ccc2S(=O)(=O)N([C@H](C)CO)C[C@@H]1C,9
Cc1oc(-c2ccc(NC(=O)c3cccc(F)c3)cc2)nc1Cn1cccn1,-87*
CCOC(=O)c1c(NC(=O)c2cccs2)nc(SC)n1Cc1cccs1,-18
O=C(CCCn1ccnc1)N1CCOC(c2ccc(Cl)c(Cl)c2)C1 (centres undefined),-29
Cc1[nH]c(=O)[nH]c(=O)c1CC(=O)N1CCc2ncc(Cl)cc2C1,90
Cc1oc(-c2ccc(C(=O)NCc3ccccn3)cc2)nc1CN1CCN(c2ccccc2)CC1,-29
COc1ccc(-c2noc(-c3ccc(N(C)Cc4cc(C)no4)nc3)n2)cc1,255
CC(=O)NC(C)c1ccc(-c2ccccc2C)cc1 (centres undefined),15
O=C(Nc1ccccc1C(F)(F)F)c1nc(Nc2ccccc2)c2ccccc2n1,-54
SMILES,Tgondii IFNg
Cc1cccc(-c2nn3c(c2-c2ccnc4ccc(C(N)=O)cc24)CCC3)n1,-78*
COc1ncccc1-c1nn(C)c2ccc(C)cc12,7
CCN1C[C@@H](COC)[C@@]2(CCN(C(=O)c3cc4ccccc4s3)C2)C1,1
COc1ccc(C2c3[nH]c4ccccc4c3CCN2C(=O)c2cccc(OC)c2)cc1 (centres undefined),-99*
Cc1ccc(C2c3[nH]c4ccccc4c3CCN2C(=O)c2cccs2)cc1 (centres undefined),-64
FC(F)(F)c1cc(N/N=C2/CCSc3sccc32)cc(C(F)(F)F)c1,-103*
O=C(CCC1CCCC1)N1CCc2c([nH]c3ccccc23)C1c1cccnc1 (centres undefined),104
CCCS(=O)(=O)N1C[C@H](OCc2cccnc2)[C@@H]2COC[C@@H]21,-8
COCCN1CC2(CCN(Cc3cnc(C)nc3)CC2)CC1=O,-4
Cc1csc2c(N3CCc4nnc(C5CCCO5)n4CC3)ncnc12 (centres undefined),1
COc1ccc(F)c(F)c1C(=O)c1cnc(NC2CCN(S(C)(=O)=O)CC2)nc1N,-76*
O=C(Cc1ccc(F)cc1)N1CCn2c(Cn3cccn3)cnc2C1,-40
Cc1cc(C(F)(F)F)nc(CCn2cc(-c3ccnc4ccccc34)nn2)n1,-17
O=C(NC(NC(=S)Nc1ccc(F)c([N+](=O)[O-])c1)C(Cl)(Cl)Cl)C(c1ccccc1)c1ccccc1 (centres undefined),-81*
COc1ccc(OC)c(-c2noc(-c3c(O)c4ccccc4[nH]c3=O)n2)c1,35
Cc1cccc(NC(=O)c2nnn(Cc3nc(-c4ccc(OC(C)C)cc4)oc3C)c2C)c1C,-89*
COc1ccc(OC)c(Nc2ncnc3ccc(Br)cc23)c1,-47
CCOc1ncccc1CNC(=O)C(C)(C)NC(=O)c1cccs1,2
Cc1cccnc1CN1CCN(Cc2nn(C)c3cccc(Cl)c23)CC1,-14
COc1ccc2c(c1)NC1(CCN(C(=O)c3ccc(Br)o3)CC1)c1cccn1-2,-79*
CCNS(=O)(=O)c1ccc(-c2oc3cc(S(=O)(=O)NCC)ccc3c2Cl)cc1,-78*
Cc1cc(C(F)(F)F)n2nc(C3CCCCN3S(=O)(=O)c3ccc(F)cc3)cc2n1 (centres undefined),-3
COc1ccc(OC)c(C2CCCN2C(=O)CCn2cnnn2)c1 (centres undefined),-18
CCN1C[C@@H]2C3(CCN(C(=O)c4ccco4)CC3)CC[C@]2(C(=O)N2CCCC2)C1,-12
CCCS(=O)(=O)NCCc1csc(-c2ccc(Cl)cc2)n1,-23
SMILES,Tgondii IFNg
CC(=O)c1csc(NC(=O)c2cnc(C(C)(C)C)nc2)n1,407
CCN1C[C@@H](C(=O)NCCc2cccs2)C[C@@H]2OCC[C@@H]21,21
CCN(Cc1cc(C)[nH]n1)CC1CCCO1 (centres undefined),-3
COCCNC(=O)C1CCCN(C2CCN(C(=O)/C=C/c3ccccc3)CC2)C1 (centres undefined),-1
O=c1[nH]c(=O)c2cc(S(=O)(=O)Nc3ccc(Oc4cccnc4)cc3)ccc2[nH]1,34
CCCCOc1ccc(-c2cc3c(=O)n(Cc4nc(-c5cccc(Cl)c5)oc4C)ccn3n2)cc1,12
CC(=O)Oc1ccc(-c2ccc(OC(C)=O)cc2)cc1,23
CCOc1cc(C(F)(F)F)c(C(=O)N(CC)c2ccc(Cl)cc2)cn1,3
CC(C)(C)OC(=O)N1CCCC(c2ccnc3cc(-c4cccc(F)c4)nn23)C1 (centres undefined),21
CCOc1ccc(CC(=O)NCCc2csc(-c3ccc(OC)cc3)n2)cc1,i
Cc1ccc(S(=O)(=O)Nc2ccc3c(c2)C(=O)N([C@H](C)CO)C[C@H](C)[C@@H](CN(C)S(=O)(=O)c2cccs2)OCCCC[C@H](C)O3)cc1,-122*
Cc1cccc(C)c1NC(=O)c1ccccc1NC(=O)C1CCOCC1,-11
CC(C)N1CCC(N2CCC(C(=O)N(C)C)CC2)CC1,0
COc1ccc(C)cc1NC(=O)N1CCCC2(C1)Nc1cccnc1NC2=NC1CCCC1 (centres undefined),31
COc1ccc(NC(=O)N2CCOCC2)cc1,33
Cc1cnn(Cc2nc(-c3ccc(NC(=O)c4cccs4)cc3)oc2C)c1,-76*
COC(=O)c1ccccc1-c1ccccc1C(=O)OC,-59
COC(=O)c1noc(C)c1-c1ccn[nH]1,-13
COc1ccc(C(=O)O/N=C2/C(=O)N(C)c3ccccc32)cc1,-100*
CC(Nc1ncnc2ccccc12)c1ccccc1 (centres undefined),-93*
CC(=O)N1CCc2cc(NC(=O)C3=NN(C4CCS(=O)(=O)C4)C(=O)CC3)ccc21 (centres undefined),-2
Cc1ccc(Cl)cc1NC(=O)C(=O)NCCc1csc(-c2cccc(F)c2)n1,-64
CN1Cc2ccccc2CC2(CCN(c3ccc(C#N)cn3)CC2)C1=O,-1
CN(Cc1nc(-c2ccccc2)no1)Cc1cccc2nccnc12,-7

# Screens: PubChem BioAssay, Broad Institute
